# NPC1 promoter act: qHTS Assay for NPC1 Promoter Activators. 320,000 compounds, 2.4% hits. Potency, µM (top dose mostly 9.22 µM), for inactives: at the top dose activation, hits mostly activators. Huh7 NPC1 promoter luciferase reporter, 24 h. AID 485313, 2010; note: % of control where 0% means no effect; nearly all actives have a fitted effect of over 60% in size
#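 In 1536-well qHTS, Huh7 cells harboring an NPC1 promoter–luciferase construct received compound for 24 h; activation was quantified by luminescence following luciferase reagent addition.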
# Rab9 prom act: qHTS Assay for Rab9 Promoter Activators. Huh7 Rab9 promoter-luciferase reporter, luminescence, 24 h. Potency, µM (series often up to 9.22 µM), for the others: top-dose activation, negative = inhibition, actives largely listed as activators. 320,000 compounds, 2.8% hits; note: % of control where 0% means no effect; nearly all actives have a fitted effect of over 60% in size
#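 Promoter activation is measured as luciferase luminescence in Huh7 cells stably transfected with a Rab9 promoter–luciferase construct, following 24 h compound exposure at 37 °C and 10 min reagent incubation at ambient temperature.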
# FLuc counter: qHTS profiling assay for firefly luciferase inhibitor/activator using purifed enzyme and Km concentrations of substrates (counterscreen for miR-21 project); Luciferin 4-monooxygenase (Photinus pyralis), P08659; purified FLuc, Km substrates, luminescence inhibition; Potency, µM (series often up to 57.5 µM), for inactives: at the top dose activity change, negative = inhibition, most hits filed as inhibitors; 360,000 compounds, 6.9% hits; AID 588342, 2011;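 note: plate controls were vehicle for no effect and reference inhibitor for full effect; nearly all actives have a fitted effect of over 55% in size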
# Target sequence (P08659 whole entry, looked up): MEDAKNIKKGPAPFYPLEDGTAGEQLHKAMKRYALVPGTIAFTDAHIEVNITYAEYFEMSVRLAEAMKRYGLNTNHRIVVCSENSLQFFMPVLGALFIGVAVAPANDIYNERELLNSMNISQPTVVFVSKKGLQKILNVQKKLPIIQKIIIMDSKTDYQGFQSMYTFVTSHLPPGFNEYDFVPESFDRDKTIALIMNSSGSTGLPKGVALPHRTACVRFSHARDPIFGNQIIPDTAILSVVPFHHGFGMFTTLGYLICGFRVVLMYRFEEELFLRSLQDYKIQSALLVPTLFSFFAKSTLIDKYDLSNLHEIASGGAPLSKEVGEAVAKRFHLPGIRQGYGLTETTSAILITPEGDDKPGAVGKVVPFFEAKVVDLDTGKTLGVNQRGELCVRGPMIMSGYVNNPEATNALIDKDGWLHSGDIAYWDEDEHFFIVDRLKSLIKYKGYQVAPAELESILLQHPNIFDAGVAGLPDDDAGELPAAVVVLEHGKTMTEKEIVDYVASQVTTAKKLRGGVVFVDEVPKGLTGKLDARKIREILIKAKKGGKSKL
#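 Purified P. pyralis luciferase, 10 nM final, with Km-level 10 uM D-luciferin and 10 uM ATP in 50 mM Tris acetate pH 7.5, 10 mM Mg acetate, 0.01% Tween-20, 0.05% BSA; 6-point qHTS titration about 60 µM downward; luminescence read.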
# SMN2 splice up: qHTS Assay for Enhancers of SMN2 Splice Variant Expression | HEK293 SMN2-luciferase splicing reporter, luminescence, 30-36 h | 210,000 compounds, 2.8% hits | Potency, µM (doses to about 46.1 µM), for the others: at the highest dose activity change, positive = activation, actives largely listed as activators; note: % of control where 0% means no effect; nearly all actives have a fitted effect of over 55% in size
#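 HEK293 cells carry an SMN2 […]–luciferase reporter in which exon 7 inclusion puts luciferase in frame. Cells were plated 10-12 h before compound addition, then incubated 30-36 h at 37C. ONE-Glo luminescence was read; sodium butyrate at 4.5 mM final served as control.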
# ELG1 genotoxic: qHTS screen for small molecules that induce genotoxicity in human embryonic kidney (HEK293T) cells expressing luciferase-tagged ELG1; HEK293T ELG1-luciferase reporter, luminescence, 16 h; Potency, µM (series often up to 46 µM), for inactives: at the highest dose activity change, positive = activation, hits mostly activators; 330,000 compounds, 1.3% hits; note: % of control where 0% means no effect; nearly all actives have a fitted effect of over 60% in size
#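 Quantitative HTS format in 1536-well plates. HEK293T ELG1-luciferase reporter cells receive test compound and are incubated 16 hr at 37 °C, 5% CO2; ONE-Glo added, 30 min room temperature, then luminescence read.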
# The depositor's hits bear a star; ? = inconclusive; · = no result shown; [ ] = remark or other dose. Compounds with a hit are over-represented: about 7.5% of the library has one in this group of screens. Calls come from the whole dose curve; as a rule, active = well fitted curve in the direction sought with a large enough effect; inconclusive = small, poorly fitted or top-dose-only effect, or another doubt; inactive = no such curve, though single readings can be large; an effect the other way counts as inactive or inconclusive. Potency is the fitted concentration of half-maximal effect.
SMILES,NPC1 promoter act,Rab9 prom act,FLuc counter,SMN2 splice up,ELG1 genotoxic
O=C(O)c1ccc(/C=C2\SC(=S)N(NC(=O)c3ccccc3)C2=O)cc1,1%,-6%[1.84 µM],?,·,-3%
COC(=O)Cc1sc(-c2ccccn2)nc1-c1ccccc1,-1%,-3%,?,-14%,-12%
O=C(CSc1nnc(NC(=O)c2c(F)cccc2F)s1)NCc1ccco1,-3%,2%,-17%,·,11%
COc1cc(NC(=O)CCC(=O)Nc2ccc3nc(N4CCOCC4)cc(C)c3c2)cc(OC)c1OC,24%,16%,15µM*,·,6%
Cc1cc(C(=O)CN2CCC(C)CC2)c(C)n1-c1ccccc1F,-8%,-8%,1.9µM*,?,?
CN(CC(=O)Nc1ccccc1C(F)(F)F)C(=O)c1cc(Cl)nc2ccccc12,-2%,0%,1%,·,0%
O=[N+]([O-])c1cccc(N/N=C/c2ccc(N3CCOCC3)cc2)c1,2.8µM*,3.2µM*,11µM*,·,?
Cc1ccc(NC(=O)c2ccc(CSc3nnc(C)s3)cc2)cc1,1.1µM*,1.6µM*,1.5µM*,?,11%
COc1ccc2c(c1)CC/C(=C/c1cc(OC)c(OC)c(OC)c1)C2=O,4%,1%,-16%,-58%,-12%
COC(=O)CNC(=O)C1CCN(C(=O)OCc2ccccc2)CC1,0%,-2%,1%,18%,0%
C/C(=N/NC(=O)c1cccs1)c1ccco1,28%,?,17µM*,?,?
Cc1ccc(OCCOc2ccc(Cl)cc2Cl)c([N+](=O)[O-])n1,?,27%,17µM*,-14%[1.84 µM],?
Fc1ccc(N=c2ssnc2Cl)c(F)c1,-1%,4%,19µM*,-7%,-6%
Cc1cc2nc(-c3cccnc3SCC(=O)NCc3ccco3)[nH]c2cc1C,4µM*,3.2µM*,0.95µM*,13µM*,?
COC(=O)C(Cc1c[nH]c2ccccc12)NC(=O)c1cccs1 (stereo not given),-1%,-3%,?,·,-1%
CN(C)Cc1c(O)ccc2c1O/C(=C\C=C\c1ccccc1)C2=O,0%,1%,13µM*,·,-9%
Cc1ccccc1N1CCN(S(=O)(=O)c2nnc(NC(=O)c3ccc(Cl)cc3)s2)CC1,·,·,-8%,·,·
O=C(NC(=S)Nc1ccc2c(c1)OCO2)c1ccccc1,1.4µM*,1.6µM*,3.8µM*,20µM*,?
C=CCn1c(N/N=C/c2ccc(O)cc2)nc2ccccc2c1=O,-2%,30%,2.4µM*,-1%,?
Cc1ccc2nc3sc(C(=O)Nc4c(C)[nH]c(=O)[nH]c4=O)c(N)c3cc2c1,8%,1%,?,-5%,10%
Cc1cc2cc(CN(CCN(C)C)C(=S)NCc3ccco3)c(=O)[nH]c2cc1C,-5%,-3%,1%,-16%,-3%
Cc1ccc(C(=O)Nc2ccc3c(c2)ncn3C)cc1,3.2µM*,4µM*,-3%[2.3 µM],2.5µM*,?
CCS(=O)(=O)c1cccc(C(=O)Nc2ccc(-c3nc4ccccc4s3)c(O)c2)c1,·,·,5%,·,·
NC(N)=NC(N)=Nc1ccc(S(=O)(=O)O)cc1,·,·,·,-13%[9.22 µM],·
CCOC(=O)c1sc(NCCNc2nc(C)c(C(=O)OCC)s2)nc1C,-4%,-2%,1%,14%,1%
SMILES,NPC1 promoter act,Rab9 prom act,FLuc counter,SMN2 splice up,ELG1 genotoxic
Cc1nc(NC(=O)/C=C/c2ccccc2)sc1C(=O)N(C)C,24%,?,13µM*,41%,16%
Cc1ccc2[nH]c(O)c(N=NC(=O)c3ccc(NS(=O)(=O)c4cccs4)cc3)c2c1,2%,0%,5.4µM*,·,-4%
COc1n[nH]c2nncnc12,-2%,6%,-7%,-1%,-2%
CC(NC(=O)c1ccccc1NS(=O)(=O)c1ccc(CCC(=O)O)cc1)c1ccccc1 (stereo not given),-1%,4%,-1%,·,3%
COc1ccc(-n2nc3ccc(N)cc3n2)cc1Cl,21%,14%,1.5µM*,·,?
COc1cccc(C(=O)Nc2ccc3c(c2)C(=O)c2ccccc2C3=O)c1,3.2µM*,?,?,-15%[1.84 µM],?
COc1cc2oc(-c3ccc(O)cc3)cc(=O)c2c(O)c1OC,24%,0%,19µM*,·,?
